The record followed here is PubChem BioAssay (NCI).

SMILES strings stand for the structures. About 83,000 compounds went through this panel and 20% of them were active in at least one assay; those are over-represented in the sample as a whole.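 Single-dose data. Exposure time 48 hours. Values below 10 considered active.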 Calls of active or inactive are those of the source.

In the experiment the test system is SW-620 colon. Description: NCI-60 one-dose screen, 48 h (100 = growth as untreated, 0 = no growth, -100 = all killed). The following applies: 10 µM unless noted. On the procedure: Growth inhibition of the SW-620 human tumor cell line is measured as a screen for anti-cancer activity. Cells are grown in 96 well plates and exposed to the test compound for 48 hours. Compounds are tested at a single concentration, which is 10^-5 M for most compounds. The reported endpoint is percent growth (GI% or GIPRCNT), where numbers from 0 - 100% represent growth inhibition, and numbers from -100% - 0 represent cell death. For example, a value of 40 represents 60% growth inhibition. A value of 0 means no net growth occurred over the course of the experiment. A value of -40 indicates 40% of cells at the beginning of the experiment died by the end of the experiment. A value of -100 means all cells are dead at the end of the experiment.
NCI-60 Human Tumor Cell Lines Screen was performed using the standard one-dose NCI protocol, which is described in more detail at https://dtp.cancer.gov/discovery_development/nci-60/default.htm.
Compounds with GIPRCNT values below 10 were considered active. Activity score was based on GIPRCNT using the following formula: […]
Score is 0 for GIPRCNT values of 100 or above, 50 for GIPRCNT values of 0, and 100 for GIPRCNT values of -100.
`NC1=NN(O)C2=CC([N+](=O)[O-])C=CC2=N1` (stereo not given): the growth is 110% (inactive).
Regarding `Cc1cc(N/N=C/c2nc(-c3ccccc3)oc2C)c2cc(Cl)ccc2n1`, the growth is -73.3% (active).
Turning to `COc1ccc(-n2c(=S)sc3c(Cl)nc(C)nc32)c(OC)c1`, the growth was 45.4% (inactive).
Consider `O=C(c1c[nH]c(=O)c(-c2ccccc2)c1)c1ccccc1O`, for which the growth is 92.6% (inactive).
For `CCN(CC)c1ccc2[nH]c3c(C(N)=O)cc(=O)c(=O)c=3oc2c1`, the growth is 9.8% (active).
As to `COc1ccc(-c2nc3sc(-c4cc(OC)c(OC)c(OC)c4)nn3c2/C=C2/C(=O)Nc3ccc(F)cc32)cc1`, the growth is 0.989% (active).
As to `CCO/C=N/C1=C(C#N)C(c2ccc(Cl)cc2)c2c(c3ccc(C)cc3[nH]c2=O)O1` (stereo not given), the growth was 84.6% (inactive).
Turning to `NC1=NC(SCc2ccccc2CCl)c2ncn(Cc3ccccc3CCl)c2N1` (stereo not given), the growth is 2.06% (active).
To `COc1ccc(/C=C2\N=C(c3ccccc3)N(C(=O)c3ccccc3O)NC2=O)cc1` belongs 100% (inactive); to `N/C(=N\C(N)=N\c1nc2ccccc2s1)c1ccncc1`, 35.2% (inactive).
For the compound `COc1cc([N+](=O)[O-])c2ncccc2c1O`, the growth is 58.6% (inactive).
As to `CNC(=S)NNC(=O)C1CC1`, the growth is 112% (inactive).
For `C=C1C(=O)O[C@H]2[C@H]1CC/C(Cn1cc(CNC(=O)c3cc4ccccc4[nH]3)nn1)=C\CC[C@@]1(C)O[C@@H]21`, the growth was -32.5% (active).
`COc1cc2c(c(OC)c1OC)-c1ccc(N)c(=O)cc1[C@@H](NC(C)=O)CC2`: the growth was 22.7% (inactive).
Consider `O=C1NC(=C(Cl)Cl)/C(=N/S(=O)(=O)N2CCC(C3(C(F)(F)F)N=N3)CC2)N1`, for which the growth is -36.4% (active).
To `CC(C)(C)N1CCC1C(N)=O` (stereo not given) belongs 97.7% (inactive); to `O=C(O)c1nc(-c2ccccc2)oc1N1CCOCC1`, 96% (inactive); to `CCCCCCCCCCCCCCCCCCNC(=O)[C@H]1CSC(c2cccs2)N1` (stereo not given in full), -65.5% (active).
As to `O=C(Nc1cccc(-n2cc(-c3ccncc3)c(-c3ccc(Cl)c(O)c3)n2)c1)Nc1cc(C(F)(F)F)cc(C(F)(F)F)c1`, the growth is 3.32% (active).
Turning to `C1=Cc2ccccc2N(c2nnc(-c3ccccc3)o2)c2ccccc21`, the growth is 99.9% (inactive).
The value for `C=CCn1c2ccccc2c2c3c(c4c5ccccc5n(CC=C)c4c21)C(=O)N(O)C3=O` was 54.9% (inactive); that for `COc1ccc(-c2c(N)n[nH]c2-c2cc(OC)c3c(c2)OCCO3)cc1` was 48% (inactive).
`C/C(=C\c1ccc(OCC(=O)O)c(Cl)c1Cl)[N+](=O)[O-]`: the growth is 114% (inactive).
Take `Cc1ccc(S(=O)(=O)c2nc(-c3ccccc3)oc2S(C)(=O)=O)cc1`: the growth is -29.2% (active).
The value for `CCN(CC)CCC(CNc1ccnc2cc(Cl)ccc12)c1ccccc1` (stereo not given) was 62.3% (inactive).
Consider `Cc1nc2c3c(ncn2n1)Oc1c(c(=O)[nH]c2ccccc12)C3c1ccc(Cl)cc1` (stereo not given), for which the growth is 95.4% (inactive).
With `COc1ccc(Cn2cc3c(c2-c2cc(OC)c(OC)c(OC)c2)CCc2cnoc2-3)cc1`, the growth is 29.8% (inactive).
Consider `COc1cccc(-c2nc3sccn3c2-c2ccnc(NCCCNS(=O)(=O)c3ccc(F)cc3)c2)c1`, for which the growth was 41.7% (inactive).
On to `COc1ccc(/C=C\c2cc(OC)c(OC)c(OC)c2)cc1OC(=O)c1cccc(Cn2cc(CCOC(=O)c3cccc(Cn4nnc5c4C(=O)c4ccccc4C5=O)c3)nn2)c1`, for which the growth is 27.8% (inactive).
With `COc1ccc(OC)c(C2OC(c3ccc4ccccc4c3O)=NN2C(C)=O)c1` (stereo not given), the growth is 54.5% (inactive).
To `O=C(O)COc1ccc(-c2cssc2=S)cc1` belongs 107% (inactive).
The value for `O=C(NNC(=O)N1c2ccccc2C=Cc2ccccc21)c1ccccc1` was 107% (inactive); that for `Cc1[nH]c2ccc(F)cc2c1CCNC(=O)C1CCN(C(=O)c2ccccc2)CC1` was 96.5% [25 µM] (inactive); that for `CCOc1cc2c(Cl)ncnc2c(OCC)c1OCC` was 59.2% (inactive).
The value for `N=c1ccc2nc3ccc(N)cc3sc-2c1` was 31.7% (inactive).
For the compound `COc1ccc(C2NN=C3c4ccccc4CCC32)cc1` (stereo not given), the growth is 29.9% (inactive).
As to `ClC(Cl)c1nc(-c2cccnc2)n2nc(-c3ccccc3)cc2n1`, the growth is 0.424% (active).
The value for `Cc1ccc(-c2cc3nc(C(Cl)Cl)nc(-c4ccccc4C)n3n2)cc1` was 46.1% (inactive).
Turning to `CC1=NC2=CC=CC3=NC(C(Cl)(Cl)Cl)=NC(=N1)N23`, the growth was 78.4% (inactive).
To `CCCCCCCCCCCCCCCCNC(=O)OC(C)C` belongs 18.9% (inactive).
